IDH1 R132H inh – inhibitors of human mutant IDH1 R132H. AID 602179. O75874. Potency, µM (top dose mostly 76.6 µM), hits mostly inhibitors. IDH1-R132H enzyme, NADPH consumption, diaphorase/resazurin fluorescence. 390,000 tested, 0.093% active; further: nearly all actives have a fitted effect of over 65% in size
Target sequence (O75874 whole entry R132H, stated change not applied): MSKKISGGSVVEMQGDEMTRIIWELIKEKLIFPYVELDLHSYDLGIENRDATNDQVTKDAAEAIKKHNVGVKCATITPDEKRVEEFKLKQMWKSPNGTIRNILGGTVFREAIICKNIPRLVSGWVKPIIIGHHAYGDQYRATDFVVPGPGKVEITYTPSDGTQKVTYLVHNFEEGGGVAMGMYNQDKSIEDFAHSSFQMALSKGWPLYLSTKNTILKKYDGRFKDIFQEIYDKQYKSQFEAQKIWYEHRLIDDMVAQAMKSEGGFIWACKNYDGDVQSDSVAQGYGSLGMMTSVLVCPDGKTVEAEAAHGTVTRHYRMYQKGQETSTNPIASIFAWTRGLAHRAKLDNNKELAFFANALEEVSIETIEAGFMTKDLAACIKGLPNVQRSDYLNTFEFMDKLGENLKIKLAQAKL
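IDH1-R132H (0.5 ug/mL) preincubated 30 min with compound, then NADPH (0.016 mM) and alpha-KG (2 mM) added; 80 min at RT, pH 7.5. Remaining NADPH coupled via diaphorase/resazurin to fluorescence (540/590 nm); concentration-response curves normalized to no-enzyme control.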
TGFb inhibitor – inhibitors of TGF-b signaling | HepG2 CAGA-GFP TGF-b/SMAD3 reporter, GFP fluorescence, 18 h; TGF-beta stimulated, 500 pg/mL final | Potency, µM (highest dose often 46.1 µM), most hits filed as inhibitors | 410,000 tested, 1.2% active | AID 588855; further: nearly all actives have a fitted effect of over 65% in size
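Per well, imaged GFP fluorescence of HEPG2 CAGA-GFP cells gives the signal; cells get compound, then TGF-beta (500 pg/mL final), 18 h at 37 degrees C; %Activity versus -TGF-beta and +DMSO controls.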
LDHA block – blocks human lactate dehydrogenase A; 480,000 tested, 0.15% active; purified LDHA, NADH/diaphorase-resazurin fluorescence; active compounds read low; activity change, % (values are at about 110 or 230 µM); in the data active means activity change below about -30%; inconclusive means mostly about -25% to -30%
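Human LDH5 (2 nM) was incubated with 0.06 mM NADH and 0.2 mM pyruvate for 5 min at room temperature in Tris pH 7.4. Remaining NADH was coupled through diaphorase/resazurin, and resorufin fluorescence was read at 0 and 20 min.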
S2 tox – cell viability loss in ATXN counter-screen; S2 cells (HEK-293 line with an ATXN2-luciferase reporter) viability, CellTiter-Fluor protease fluorescence, 24 h; Potency, µM (doses to about 56.7 µM), actives largely listed as cytotoxic; 400,000 tested, 0.49% active; AID 651635; further: nearly all actives have a fitted effect of over 40% in size
HepG2 tox-1 – HepG2 cytotoxicity, counter-screen for TGF-b inhibitors. AID 588856. Potency, µM (top dose mostly 46.1 µM), most hits filed as cytotoxic. 410,000 tested, 0.76% active. HepG2 CAGA-GFP viability, ATP luminescence, 18 h
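CellTiter-Glo luminescence gave cytotoxicity after 18 hours at 37 degrees C. The cells were HepG2 CAGA-GFP in 1% FBS DMEM, stimulated with 500 pg/mL TGF-beta after compound addition. %Activity was normalised to no-cell wells (complete cell-killing) and DMSO (no toxicity), and curves were fitted and classified.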
ATXN2 expr inh – inhibitors of ATXN2 expression. HEK-293 ATXN2-luciferase reporter, luminescence, 24 h. Potency, µM (top dose mostly 57 µM), hits mostly inhibitors. 360,000 tested, 0.72% active. AID 1745845; further: nearly all actives have a fitted effect of over 55% in size
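ATXN2-luciferase reporter cells (luciferase flanked by upstream and downstream ATXN2 gene portions) were treated 24 h at 37 °C with compounds at up to 57 uM. SteadyGlo luminescence gave expression; GF-AFC fluorescence gave viability.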
TGFb CAGA inh – TGF-b pathway inhibition, cherry-pick retest | Potency, µM (series often up to 46.1 µM), most hits filed as inhibitors | shares compounds with TGFb inhibitor | 1,600 tested, 63% active | AID 720534 | HepG2 CAGA-GFP TGF-b reporter, GFP fluorescence, 18 h; cells stimulated with TGF-beta, 500 pg/mL; further: nearly all actives have a fitted effect of over 65% in size
HepG2 tox-2 – counter-screen for TGF-b inhibitors: cytotoxicity in HepG2 cells; shares compounds with TGFb inhibitor; HepG2 CAGA-GFP viability, ATP luminescence, 18 h; cells stimulated with TGF-beta, 500 pg/mL; Potency, µM (doses to about 46.1 µM), hits mostly inhibitors; 1,600 tested, 27% active; AID 720535; further: nearly all actives have a fitted effect of over 70% in size
TGFb CCL64 inh – orthogonal confirmation of TGF-b inhibitors in CCL64 cells. shares compounds with TGFb inhibitor. CCL64 CAGA-GFP reporter, TGF-b stimulated, GFP fluorescence, 18 h. Potency, µM (highest dose often 46.1 µM), most hits filed as inhibitors. 1,600 tested, 41% active. AID 720536; further: nearly all actives have a fitted effect of over 65% in size
TGFb COP inh – TGF-b inhibition validated with COP promoter | shares compounds with TGFb inhibitor | HepG2 COP-GFP TGF-b reporter, GFP fluorescence, 18 h; cells stimulated by added recombinant TGF-beta | Potency, µM (top dose mostly 46.1 µM), actives largely listed as inhibitors | 1,600 tested, 3% active | AID 720537; further: nearly all actives have a fitted effect of over 70% in size
A number is an active result; 0 = inactive; ? = inconclusive; - = no result given; [ ] = remark or other dose. This is a sample that favours compounds with a hit; in the whole collection about 2.2% have one here. Unless noted, the call rests on the fitted dose curve; in most records, active means well fitted curve in the direction sought with a large enough effect; inconclusive means small, poorly fitted or top-dose-only effect, or another doubt; inactive means no such curve, though single readings can be large; an effect the other way counts as inactive or inconclusive.

SMILES	IDH1 R132H inh	TGFb inhibitor	LDHA block	S2 tox	HepG2 tox-1	ATXN2 expr inh	TGFb CAGA inh	HepG2 tox-2	TGFb CCL64 inh	TGFb COP inh
CCCCOc1ccc(CSCCNC(=S)Nc2ccccc2)cc1	0	7.94µM	0	?	0	0	?	0	0	0
Cc1ccc(C(=O)Nc2cccc(C(F)(F)F)c2)cc1Nc1cnccn1	0	?	0	0	0	0	-	-	-	-
O=C(Oc1ccc(/C=N/Nc2ccccc2)cc1)c1ccccc1	0	0	0	0	0	0	-	-	-	-
C=CCC[C@H](Cc1ccc(F)cc1)C(=O)OC[C@@H](NC(=O)[C@@H](CC=C)CC(=O)N[C@@H](CO)Cc1ccccc1)C(C)(C)C	0	?	0	-	0	?	-	-	-	-
O=C1CCCC(=O)N1c1ccc(O)cc1	0	0	0	0	0	0	-	-	-	-
CC(C)CCc1noc(CN(C)CC2CCN(Cc3ccccc3)CC2)n1	0	0	0	0	0	0	-	-	-	-
Oc1ccc(C[C@H]2CNC(=S)N2CC2CCCN2C[C@H](Cc2ccccc2)N2C[C@H](Cc3ccc(O)cc3)N(CCc3ccccc3)C2=S)cc1 (some centres not stated)	0	7.9µM	0	?	0	?	5.8µM	?	9.2µM	0
CSc1ccc(CCNC(=O)CS(=O)(=O)Cc2nc(-c3ccc(C)cc3)oc2C)cc1	-	-	0	-	-	-	-	-	-	-
O=[N+]([O-])c1ccc(NS(=O)(=O)c2ccc(Cl)c(Cl)c2)cc1	-	10µM	0	?	0	?	10.3µM	7.31µM	?	0
O=C(O)CC1SC(=Nc2cccc(C(F)(F)F)c2)NC1=O (configuration not stated)	0	0	0	0	0	0	-	-	-	-
C/C(=C\c1ccccc1)CN1CCN(Cc2ccc(C)o2)C(CCO)C1 (configuration not stated)	0	0	0	?	0	0	-	-	-	-
COc1ccc(OC)c2sc(NC(=O)CCS(=O)(=O)c3ccccc3)nc12	0	?	0	?	0	0	2.3µM	16µM	4.6µM	0
CCOc1ccc(CN2CCN(Cc3cc4ccccc4[nH]3)CC2CCO)cc1 (configuration not stated)	0	?	0	0	0	0	-	-	-	-
Oc1ccc(/C=N/Nc2nccnc2Cl)cc1	0	0	0	0	0	0	-	-	-	-
O=C(c1cccs1)N1CCCc2cc(NS(=O)(=O)c3ccc(F)cc3F)ccc21	0	?	0	?	0	0	-	-	-	-
COC(=O)c1c(C(=O)OC)c(-c2ccc(F)cc2)n2c1CS(=O)(=O)C2	0	0	0	0	0	-	-	-	-	-
CC[C@]12c3[nH]c4ccc(OC)cc4c3CCN1C(=O)C(CC(=O)NCC13CC4CC(CC(C4)C1)C3)C[C@@H]2C(=O)N1CCN(C(=O)C2CC2)CC1 (some centres not stated)	0	?	0	?	0	?	-	-	-	-
O=C(COc1ccc(C(=O)c2ccccc2)cc1)NCc1ccc(F)cc1	0	?	0	?	0	0	9.2µM	0	?	0
O=C1C=C(N2CCN(c3ccccn3)CC2)C(=O)c2c(O)ccc(O)c21	0	7.1µM	0	?	0	?	4.6µM	9.2µM	?	0
CCCCOc1ccc(-c2nn(-c3ccccc3)cc2C2NC(=O)NC(C)=C2C(=O)OCC)cc1 (configuration not stated)	0	?	0	0	0	0	-	-	-	-

Compound activity as filed in PubChem BioAssay.
